# According to PubChem BioAssay (EPA / NIEHS):
# More than one record can exist for a structure, and the calls need not agree. Activity calls are given as the source filed them. The calls were made as follows: active = hit-call score of the fitted dose curve at least 0.9, where 1 is the maximum; inactive = score below 0.9.
# What was measured:
# [1] = ATG_ISRE_CIS: Attagene CIS-FACTORIAL HepG2 Assay for human Interferon Regulatory Factor 1 (IRF1) binding to an Interferon-Stimulated Response Element (ISRE) (AID 2282948); conditions: HepG2 ISRE cis-reporter (Attagene), mRNA transcription readout; actives raise or lower the signal
# Outline: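 Multiplexed mRNA reporter readout in human liver HepG2 cells: cis-element-driven reporters transfected, compound added for 24 h, transcripts amplified, fluorescently labelled and sized by capillary electrophoresis; curve fitting bidirectional against DMSO.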
# [2] = ATG_M_32_CIS: Attagene CIS-FACTORIAL HepG2 Assay for M32 Transcription Factor (Internal Marker) (AID 2282949); conditions: HepG2 Attagene cis-factorial M32 reporter, mRNA; actives raise or lower the signal;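 also: background control marker of the multiplexed CIS panel rather than a real target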
# Outline: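 Transient MRTU transfection of HepG2; 24 h compound treatment; TriZol RNA, oligo(dT) RT, reporter PCR, 6-FAM primer extension, HpaI cut, CE. Gain/loss of signal vs DMSO.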
# [3] = ATG_M_06_CIS: Attagene CIS-FACTORIAL HepG2 Assay for M06 Transcription Factor (Internal Marker) (AID 2282950); conditions: HepG2 Attagene CIS-FACTORIAL M06 internal marker reporter; actives raise or lower the signal
# Outline: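 Cells (HepG2, transiently carrying cis-driven reporter units) receive chemical for 24 h before RNA isolation. Reporter cDNA is PCR-amplified, FAM-labelled by primer extension, HpaI-digested and sized on a capillary analyser.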
# [4] = biological target: Hypoxia-inducible factor 1-alpha (Homo sapiens) (UniProt Q16665); assay: ATG_HIF1a_CIS: Attagene CIS-FACTORIAL HepG2 Assay for human Hypoxia Inducible Factor 1 (HIF1A) (AID 2282951); conditions: HepG2 Attagene cis-factorial HIF1a reporter transcription; actives raise or lower the signal
# Chain of Hypoxia-inducible factor 1-alpha (Homo sapiens) (Q16665 whole entry, looked up): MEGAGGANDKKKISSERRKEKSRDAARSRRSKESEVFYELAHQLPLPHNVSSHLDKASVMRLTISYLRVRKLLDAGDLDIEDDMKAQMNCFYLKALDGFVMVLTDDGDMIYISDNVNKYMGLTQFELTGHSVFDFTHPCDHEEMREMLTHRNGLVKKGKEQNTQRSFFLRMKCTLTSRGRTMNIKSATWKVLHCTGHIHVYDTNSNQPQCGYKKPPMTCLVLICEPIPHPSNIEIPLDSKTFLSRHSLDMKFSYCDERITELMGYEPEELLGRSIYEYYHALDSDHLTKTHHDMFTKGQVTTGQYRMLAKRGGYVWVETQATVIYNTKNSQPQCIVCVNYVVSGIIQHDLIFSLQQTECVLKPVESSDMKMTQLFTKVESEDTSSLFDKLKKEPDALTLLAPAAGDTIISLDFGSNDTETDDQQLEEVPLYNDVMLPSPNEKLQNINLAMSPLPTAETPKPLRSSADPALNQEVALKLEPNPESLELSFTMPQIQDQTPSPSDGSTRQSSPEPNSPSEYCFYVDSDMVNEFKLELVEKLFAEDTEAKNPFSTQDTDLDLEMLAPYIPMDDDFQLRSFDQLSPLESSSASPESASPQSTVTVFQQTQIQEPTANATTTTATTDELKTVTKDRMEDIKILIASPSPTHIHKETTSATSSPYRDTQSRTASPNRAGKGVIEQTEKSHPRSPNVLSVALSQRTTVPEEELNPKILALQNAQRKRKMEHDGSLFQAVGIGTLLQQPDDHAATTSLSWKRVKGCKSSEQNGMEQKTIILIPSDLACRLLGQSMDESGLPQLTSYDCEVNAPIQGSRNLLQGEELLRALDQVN
# Outline: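 Endogenous-TF cis reporter readout, human HepG2 cells, 24 h incubation; mRNA detected via RT-PCR and capillary electrophoresis fluorescence; DMSO-normalised bidirectional fitting.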
# [5] = biological target: Hepatocyte nuclear factor 6 (Homo sapiens) (UniProt Q9UBC0); assay: ATG_HNF6_CIS: Attagene CIS-FACTORIAL HepG2 Assay for human Hepatocyte Nuclear Factor 6 (HNF6) (AID 2282952); conditions: HepG2 Attagene cis-factorial HNF6 reporter transcription; actives raise or lower the signal
# Chain of Hepatocyte nuclear factor 6 (Homo sapiens) (Q9UBC0 whole entry, looked up): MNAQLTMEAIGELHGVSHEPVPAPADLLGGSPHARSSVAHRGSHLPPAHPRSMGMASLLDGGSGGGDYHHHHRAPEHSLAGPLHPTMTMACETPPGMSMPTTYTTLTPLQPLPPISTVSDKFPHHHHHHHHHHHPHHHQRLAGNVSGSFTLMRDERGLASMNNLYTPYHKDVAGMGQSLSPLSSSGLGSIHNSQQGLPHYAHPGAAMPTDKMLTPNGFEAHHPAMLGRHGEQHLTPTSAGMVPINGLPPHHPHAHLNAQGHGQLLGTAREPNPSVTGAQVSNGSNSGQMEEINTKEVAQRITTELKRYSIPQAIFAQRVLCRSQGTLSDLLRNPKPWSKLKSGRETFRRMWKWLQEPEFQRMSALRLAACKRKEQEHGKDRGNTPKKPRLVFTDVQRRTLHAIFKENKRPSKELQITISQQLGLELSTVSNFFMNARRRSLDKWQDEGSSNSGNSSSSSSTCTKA
# Outline: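 Endogenous transcription factor activity in human HepG2 liver cells was captured through cis-regulated reporter constructs. After 24 h treatment, reporter mRNA was measured by RT-PCR with capillary electrophoresis, and activity was fitted in both directions relative to DMSO.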
# [6] = biological target: Heat shock factor protein 1 (Homo sapiens) (UniProt Q00613); assay: ATG_HSE_CIS: Attagene CIS-FACTORIAL HepG2 Assay for human Heat Shock Transcription Factor 1 (HSE) (AID 2282953); conditions: HepG2 HSE cis-reporter, Attagene RNA transcription; actives raise or lower the signal
# Chain of Heat shock factor protein 1 (Homo sapiens) (Q00613 whole entry, looked up): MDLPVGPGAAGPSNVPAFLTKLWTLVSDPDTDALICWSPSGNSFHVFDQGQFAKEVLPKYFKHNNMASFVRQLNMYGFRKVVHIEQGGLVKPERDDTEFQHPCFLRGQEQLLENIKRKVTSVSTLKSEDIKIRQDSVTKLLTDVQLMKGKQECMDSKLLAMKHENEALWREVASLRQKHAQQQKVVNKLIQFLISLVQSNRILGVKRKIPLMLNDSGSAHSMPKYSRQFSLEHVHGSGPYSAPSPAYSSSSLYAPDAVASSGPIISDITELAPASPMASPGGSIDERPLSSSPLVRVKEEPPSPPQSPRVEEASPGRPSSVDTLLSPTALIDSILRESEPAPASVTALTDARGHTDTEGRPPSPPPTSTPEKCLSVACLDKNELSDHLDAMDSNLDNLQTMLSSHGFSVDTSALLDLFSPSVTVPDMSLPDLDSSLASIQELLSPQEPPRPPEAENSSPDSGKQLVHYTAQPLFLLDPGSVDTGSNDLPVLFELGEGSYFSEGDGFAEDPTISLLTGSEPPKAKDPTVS
# Outline: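 Liver-derived HepG2 cells carry transiently introduced multiple reporter units governed by cis promoters. Reporter RNA measured 24 h post-dose through reverse transcription, PCR amplification, fluorescent labelling and capillary electrophoresis, normalised to DMSO.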
# [7] = ATG_MRE_CIS: Attagene CIS-FACTORIAL HepG2 Assay for human Metal Responsive Element (MRE) (AID 2282954); conditions: HepG2 MRE cis-reporter transcription, Attagene multiplex; actives raise or lower the signal
# Outline: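 RT-PCR/capillary electrophoresis readout of reporter mRNA, 24 h post-dosing, in HepG2 cells transfected with multiplexed cis-regulated reporter constructs. Gain or loss of signal fitted bidirectionally against DMSO baseline.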
# [8] = ATG_PBREM_CIS: Attagene CIS-FACTORIAL HepG2 Assay for human Phenobarbital-responsive Enhancer Module (PBREM) (AID 2282955); conditions: HepG2 PBREM cis-reporter, Attagene multiplexed transcription; actives raise or lower the signal
# Outline: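 Readout: reporter mRNA, fluorescent RT-PCR fragments separated by capillary electrophoresis. System: HepG2 transiently transfected with cis-regulated reporter units. Exposure: 24 h. Analysis: bidirectional, DMSO baseline.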
# [9] = ATG_PXRE_CIS: Attagene CIS-FACTORIAL HepG2 Assay for human Pregnane X Receptor Element (PXRE) (AID 2282957); conditions: HepG2 Attagene CIS-FACTORIAL PXRE reporter, mRNA; actives raise or lower the signal
# Outline: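 Endogenous transcription factor activity in HepG2 was gauged through induction of reporter mRNA driven by a cis-regulating promoter element, sampled 24 h post-treatment. Activity was fitted in both directions against DMSO negative control.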
# [10] = ATG_Sox_CIS: Attagene CIS-FACTORIAL HepG2 Assay for human SRY-box transcription factor (SOX) (AID 2282960); conditions: HepG2 Attagene cis-factorial SOX reporter, mRNA; actives raise or lower the signal
# Outline: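 Using transiently transfected HepG2 cells, reporter transcription driven by cis elements was assessed 24 h after dosing. Signal was fluorescence of capillary-separated RT-PCR products, with DMSO defining baseline activity.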
# [11] = biological target: Transcription factor Sp1 (Homo sapiens) (UniProt P08047); assay: ATG_Sp1_CIS: Attagene CIS-FACTORIAL HepG2 Assay for human Specificity Protein 1 (Sp1) (AID 2282961); conditions: HepG2 Sp1 cis-reporter transcription, actives raise or lower the signal
# Chain of Transcription factor Sp1 (Homo sapiens) (P08047 whole entry, looked up): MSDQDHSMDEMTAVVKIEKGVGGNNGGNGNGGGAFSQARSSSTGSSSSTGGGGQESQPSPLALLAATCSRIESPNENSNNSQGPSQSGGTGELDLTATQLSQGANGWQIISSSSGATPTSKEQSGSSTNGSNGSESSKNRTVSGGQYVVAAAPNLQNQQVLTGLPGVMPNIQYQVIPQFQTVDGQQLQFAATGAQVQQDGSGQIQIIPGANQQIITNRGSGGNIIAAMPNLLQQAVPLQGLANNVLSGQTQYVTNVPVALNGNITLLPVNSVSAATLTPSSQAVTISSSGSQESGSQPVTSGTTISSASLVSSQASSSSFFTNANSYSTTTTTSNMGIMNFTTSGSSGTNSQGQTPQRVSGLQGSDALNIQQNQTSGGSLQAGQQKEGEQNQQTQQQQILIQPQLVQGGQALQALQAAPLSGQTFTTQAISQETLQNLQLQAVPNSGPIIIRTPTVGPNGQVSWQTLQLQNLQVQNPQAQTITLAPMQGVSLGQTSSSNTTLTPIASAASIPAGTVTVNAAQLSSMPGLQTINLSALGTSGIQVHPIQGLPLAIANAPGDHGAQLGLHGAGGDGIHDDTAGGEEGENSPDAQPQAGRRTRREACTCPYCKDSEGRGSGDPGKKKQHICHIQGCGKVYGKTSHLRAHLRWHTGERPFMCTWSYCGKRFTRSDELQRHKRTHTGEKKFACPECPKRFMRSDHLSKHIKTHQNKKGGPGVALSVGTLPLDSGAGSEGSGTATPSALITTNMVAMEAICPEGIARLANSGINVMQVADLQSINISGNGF
# Outline: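 After transient transfection of HepG2 cells with cis-promoter reporter units and 24 h chemical treatment, reporter transcripts were quantified by RT-PCR and capillary electrophoresis fluorescence. Gain- and loss-of-signal fitted against DMSO.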
# [12] = ATG_SREBP_CIS: Attagene CIS-FACTORIAL HepG2 Assay for human Sterol Regulatory Element Binding (SREBP) (AID 2282962); conditions: HepG2 Attagene cis-factorial SREBP reporter, mRNA; actives raise or lower the signal
# Outline: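 Endogenous factor activity is measured in HepG2 through multiplexed reporter units under cis-element control. Following a 24 h incubation, reporter transcripts are reverse-transcribed, PCR-amplified and sized by capillary electrophoresis; activity is fitted in both directions relative to DMSO.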
# [13] = ATG_TA_CIS: Attagene CIS-FACTORIAL HepG2 Assay for human TA Basal Promoter (AID 2282964); conditions: HepG2 Attagene CIS-factorial TA basal promoter reporter; actives raise or lower the signal
# Outline: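 Background internal-marker endpoint from a 52-component HepG2 cis-reporter panel. Cells treated 24 h; reporter transcripts quantified via RT-PCR and CE fluorescence against DMSO baseline.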
# [14] = ATG_TCF_b_cat_CIS: Attagene CIS-FACTORIAL HepG2 Assay for human T-Cell-Factor with beta-catenin (TCF/b-cat) (AID 2282965); conditions: HepG2 TCF/beta-catenin cis-reporter transcription, actives raise or lower the signal
# Outline: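 HepG2, transient MRTU transfection, cis-element-driven reporters (endogenous TFs). 24 h compound exposure. Readout: reporter mRNA by RT-PCR + 6-FAM primer extension, HpaI digest, capillary electrophoresis. Gain/loss fit vs DMSO baseline.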
# [15] = ATG_GRE_CIS: Attagene CIS-FACTORIAL HepG2 Assay for human Glucocorticoid Response Elements (GRE) (AID 2282947); conditions: HepG2 GRE cis-reporter, Attagene multiplex mRNA; actives raise or lower the signal
# Outline: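 Read-out: fluorescent reporter-transcript fragments separated by capillary electrophoresis after RT-PCR. Transiently transfected HepG2 cells carrying cis-element-driven reporter units were dosed for 24 h; gain or loss of signal fitted against DMSO control.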
# [16] = ATG_PPRE_CIS: Attagene CIS-FACTORIAL HepG2 Assay for human Peroxisome Proliferator-activated Response Element (PPRE) (AID 2282958); conditions: HepG2 PPRE cis-element reporter, Attagene transcription factor profiling; actives raise or lower the signal
# Outline: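 After human HepG2 hepatoma cells were transiently transfected with cis-promoter reporter constructs, they were exposed to test chemicals for 24 hours. Reporter RNA was then reverse-transcribed, PCR-amplified, FAM-labeled, HpaI-digested and quantified by capillary electrophoresis.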
# [17] = ATG_RORE_CIS: Attagene CIS-FACTORIAL HepG2 Assay for human RAR-related Orphan Receptor Element (RORE) (AID 2282959); conditions: HepG2 Attagene cis-factorial RORE reporter, mRNA; actives raise or lower the signal
# Outline: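 Measured here: transcript induction of a cis-regulated reporter in HepG2 cells transiently transfected via FuGene 6. After 24 h, RNA was processed by RT-PCR and fluorescent capillary electrophoresis; DMSO defined baseline activity.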
# [18] = ATG_TAL_CIS: Attagene CIS-FACTORIAL HepG2 Assay for human TAL Basal Promoter (AID 2282966); conditions: HepG2 Attagene cis-factorial TAL promoter reporter; actives raise or lower the signal;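 also: background control endpoint measuring basal TAL promoter reporter mRNA not a specific factor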
# Outline: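 Endogenous transcription-factor activity is sensed in HepG2 cells through transfected cis-promoter reporter constructs. After 24 h dosing, reporter transcripts are quantified by RT-PCR and capillary electrophoresis. Gain or loss of signal is fitted relative to DMSO.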
# [19] = biological target: Signal transducer and activator of transcription 3 (Homo sapiens) (UniProt P40763); assay: ATG_STAT3_CIS: Attagene CIS-FACTORIAL HepG2 Assay for human Signal Transducer and Activator of Transcription 3 (STAT3) (AID 2282963); conditions: HepG2, Attagene cis-factorial STAT3 reporter transcription; actives raise or lower the signal
# Chain of Signal transducer and activator of transcription 3 (Homo sapiens) (P40763 whole entry, looked up, the tested form may be a part): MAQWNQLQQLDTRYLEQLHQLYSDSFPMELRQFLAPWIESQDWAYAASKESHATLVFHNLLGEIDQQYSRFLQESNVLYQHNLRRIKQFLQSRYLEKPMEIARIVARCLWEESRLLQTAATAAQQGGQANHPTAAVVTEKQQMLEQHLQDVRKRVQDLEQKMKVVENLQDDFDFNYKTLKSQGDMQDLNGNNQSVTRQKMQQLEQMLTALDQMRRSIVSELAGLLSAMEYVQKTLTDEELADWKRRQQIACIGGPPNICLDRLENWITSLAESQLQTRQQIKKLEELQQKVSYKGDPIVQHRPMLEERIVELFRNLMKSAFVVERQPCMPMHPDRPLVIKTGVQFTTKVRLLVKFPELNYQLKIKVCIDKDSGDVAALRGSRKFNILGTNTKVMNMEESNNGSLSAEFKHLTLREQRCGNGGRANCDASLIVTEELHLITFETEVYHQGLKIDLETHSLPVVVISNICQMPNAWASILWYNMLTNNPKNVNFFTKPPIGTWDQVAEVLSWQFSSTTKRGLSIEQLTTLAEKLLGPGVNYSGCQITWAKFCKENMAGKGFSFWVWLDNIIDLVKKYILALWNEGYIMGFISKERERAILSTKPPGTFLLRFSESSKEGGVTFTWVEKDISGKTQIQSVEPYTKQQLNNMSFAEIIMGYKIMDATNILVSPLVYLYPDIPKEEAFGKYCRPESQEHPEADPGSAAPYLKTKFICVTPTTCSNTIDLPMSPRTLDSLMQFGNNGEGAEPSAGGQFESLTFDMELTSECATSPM
# Outline: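 Readout: fluorescent reporter mRNA fragments resolved by capillary electrophoresis. Setup: HepG2 transfected with MRTUs reporting endogenous transcription-factor activity, dosed 24 h. Gain or loss of signal fitted bidirectionally against DMSO control.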
# [20] = biological target: Paired box protein Pax-6 (Homo sapiens) (UniProt P26367); assay: ATG_Pax6_CIS: Attagene CIS-FACTORIAL HepG2 Assay for human Paired Box 6 (PAX6) (AID 2282956); conditions: HepG2 CIS-FACTORIAL PAX6 reporter transcription, RNA readout; actives raise or lower the signal
# Chain of Paired box protein Pax-6 (Homo sapiens) (P26367 whole entry, looked up): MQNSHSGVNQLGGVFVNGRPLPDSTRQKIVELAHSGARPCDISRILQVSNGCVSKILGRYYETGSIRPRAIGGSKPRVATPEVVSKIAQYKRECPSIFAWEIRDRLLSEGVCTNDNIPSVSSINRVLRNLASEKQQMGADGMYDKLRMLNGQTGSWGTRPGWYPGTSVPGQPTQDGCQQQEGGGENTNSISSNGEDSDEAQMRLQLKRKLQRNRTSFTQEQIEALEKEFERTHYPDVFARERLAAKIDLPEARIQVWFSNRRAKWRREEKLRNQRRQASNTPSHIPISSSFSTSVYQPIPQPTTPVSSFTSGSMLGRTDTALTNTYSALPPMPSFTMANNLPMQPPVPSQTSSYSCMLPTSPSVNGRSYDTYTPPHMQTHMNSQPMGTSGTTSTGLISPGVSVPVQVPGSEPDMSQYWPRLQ
# Outline: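 Fluorescent RT-PCR products separated by capillary electrophoresis report PAX6-linked promoter mRNA in HepG2 cells 24 h post-dose. Curves fitted bidirectionally, DMSO as negative control.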
smiles,measurement,setting,value
CCNc1nc(N)nc(Cl)n1,outcome,[1],inactive
same,outcome,[2],inactive
same,outcome,[3],inactive
same,outcome,[4],inactive
same,outcome,[5],inactive
same,outcome,[6],inactive
same,outcome,[7],inactive
same,outcome,[8],inactive
same,outcome,[9],inactive
same,outcome,[10],inactive
same,outcome,[11],inactive
same,outcome,[12],inactive
same,outcome,[13],inactive
same,outcome,[14],inactive
c1ccc2[nH]c(-c3cscn3)nc2c1,outcome,[15],inactive
same,outcome,[1],inactive
same,outcome,[3],inactive
same,outcome,[4],inactive
same,outcome,[5],inactive
same,outcome,[6],inactive
same,outcome,[7],inactive
same,outcome,[8],inactive
same,AC50,[9],10 µM (active)
same,outcome,[9],inactive
same,outcome,[16],inactive
same,outcome,[17],inactive
same,outcome,[10],inactive
same,outcome,[11],inactive
same,outcome,[12],inactive
same,outcome,[13],inactive
same,outcome,[14],inactive
same,outcome,[18],inactive
CC(C)(C)[C@@H](O)[C@@H](Cc1ccc(Cl)cc1)n1cncn1,AC50,[15],90.9 µM (active)
same,outcome,[1],inactive
same,outcome,[3],inactive
same,outcome,[4],inactive
same,outcome,[5],inactive
same,outcome,[6],inactive
same,outcome,[7],inactive
same,AC50,[9],13.5 µM (active)
same,outcome,[16],inactive
same,outcome,[17],inactive
same,outcome,[10],inactive
same,outcome,[11],inactive
same,outcome,[12],inactive
same,outcome,[19],inactive
same,outcome,[13],inactive
same,outcome,[14],inactive
O=C(Nc1ccc([N+](=O)[O-])cc1Cl)c1cc(Cl)ccc1O,outcome,[15],inactive
same,outcome,[1],inactive
same,outcome,[3],inactive
same,outcome,[5],inactive
same,outcome,[6],inactive
same,AC50,[7],0.947 µM (active)
same,AC50,[8],0.7 µM (active)
same,outcome,[20],inactive
same,AC50,[9],0.426 µM (active)
same,outcome,[16],inactive
same,AC50,[17],1.19 µM (active)
same,outcome,[10],inactive
same,AC50,[11],0.7 µM (active)
same,AC50,[12],0.7 µM (active)
same,outcome,[19],inactive
same,outcome,[13],inactive
same,outcome,[14],inactive
same,outcome,[18],inactive
CCOC(=O)c1ccc(O)cc1,outcome,[15],inactive
same,outcome,[1],inactive
same,outcome,[3],inactive
same,outcome,[4],inactive
same,outcome,[5],inactive
same,outcome,[6],inactive
same,outcome,[7],inactive
same,outcome,[8],inactive
same,outcome,[9],inactive
same,AC50,[17],57.3 µM (active)
same,outcome,[17],inactive
same,outcome,[10],inactive
same,outcome,[11],inactive
same,AC50,[12],43.7 µM (active)
same,outcome,[12],inactive
same,outcome,[13],inactive
same,outcome,[14],inactive
same,outcome,[18],inactive
